Inhibition data for 108 compounds are collected here from PubChem BioAssay AID1347418 (Sanford-Burnham Center for Chemical Genomics, 2020).

Out of some 1,300 compounds screened, about 750 (58%) were called active. This is one part of the list.

In the assay the target is Sulfhydryl oxidase 1 (Homo sapiens) (UniProt O00391). The experiment in a line: QSOX1 enzyme inhibitors, primary screen, biochemical, ROS-Glo H2O2 luminescence, HTS (AID 1347418). The conditions noted are these: recombinant QSOX1, ROS-Glo H2O2 luminescence; at 12.5 µM; hits give high values; active = any value above zero.
Sequence of Sulfhydryl oxidase 1 (Homo sapiens) (O00391 whole entry, looked up): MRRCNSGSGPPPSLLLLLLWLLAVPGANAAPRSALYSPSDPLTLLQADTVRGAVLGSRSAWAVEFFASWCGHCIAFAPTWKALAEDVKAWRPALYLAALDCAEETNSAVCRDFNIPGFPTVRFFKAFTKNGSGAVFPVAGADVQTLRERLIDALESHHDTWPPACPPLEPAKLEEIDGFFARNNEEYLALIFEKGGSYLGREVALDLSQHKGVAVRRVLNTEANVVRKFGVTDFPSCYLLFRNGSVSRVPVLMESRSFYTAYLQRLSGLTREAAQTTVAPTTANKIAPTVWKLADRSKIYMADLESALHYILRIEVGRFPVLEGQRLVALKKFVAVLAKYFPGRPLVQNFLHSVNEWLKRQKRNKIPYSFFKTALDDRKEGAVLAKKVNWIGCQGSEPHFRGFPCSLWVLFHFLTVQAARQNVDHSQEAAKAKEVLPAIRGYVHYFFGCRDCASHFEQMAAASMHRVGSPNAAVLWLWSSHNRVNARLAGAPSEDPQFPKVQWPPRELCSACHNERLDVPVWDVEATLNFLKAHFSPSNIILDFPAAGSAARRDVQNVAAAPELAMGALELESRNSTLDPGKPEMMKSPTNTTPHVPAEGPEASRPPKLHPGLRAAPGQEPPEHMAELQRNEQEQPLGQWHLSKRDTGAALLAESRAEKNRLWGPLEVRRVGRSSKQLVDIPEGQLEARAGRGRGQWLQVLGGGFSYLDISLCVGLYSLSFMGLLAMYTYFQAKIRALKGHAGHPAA
As a reminder, the inhibition is the drop in the measured response relative to a control, in per cent. Take `Nc1ncnc2nc(-c3ccc(N4CCOCC4)nc3)cc(-c3cccc(Br)c3)c12`: the inhibition is 10% (active).
The value for `Nc1cc(Cl)c(NC2=NCCN2)c(Cl)c1` was -2.8% (inactive); that for `COc1ccccc1OCC(O)CN1CCN(CC(=O)Nc2c(C)cccc2C)CC1` (stereo not drawn) was 3.9% (active); that for `O=C1NC(=O)/C(=C/c2ccc(-c3ccc(F)cc3O)o2)S1` was 27.2% (active).
The value for `COc1cccc2c1[C@@H]1CN(CCCCn3c(=O)[nH]c4c(sc5ncc(-c6ccccc6)nc54)c3=O)C[C@@H]1CO2` was -1.5% (inactive); that for `O=C(CCc1ccc(O)cc1)c1c(O)cc(O)cc1O` was 6.2% (active).
Then `COc1cc(C(O)CO)ccc1OS(=O)(=O)O` (stereo not drawn), with 0.6% (active); and `O=C(c1ccc(OCCN2CCCCC2)cc1)c1c(-c2ccc(O)cc2)sc2cc(O)ccc12`, with 20.1% (active).
For the compound `CC(C)(C)c1onc(OCP(=O)(O)O)c1CC(N)C(=O)O` (stereo not drawn), the inhibition was 4.7% (active).
Then `CCC1(O)CC2CN(CCc3c([nH]c4ccccc34)[C@@](C(=O)OC)(c3cc4c(cc3OC)N(C)C3[C@]45CCN4CC=C[C@@](CC)([C@@H](OC(C)=O)[C@]3(O)C(=O)OC)[C@H]45)C2)C1` (stereo partly drawn), with 6.7% (active).
On to `Nc1c2c(nc3ccccc13)CCCC2O` (stereo not drawn), for which the inhibition was -1% (inactive).
Then `COC(=O)C1=C(C)NC(C)=C(C(=O)OC(C)(C)CN(C)CCC(c2ccccc2)c2ccccc2)C1c1cccc([N+](=O)[O-])c1` (stereo not drawn), with -1.4% (inactive); and `Brc1c(Br)c(Br)c2n[nH]nc2c1Br`, with 1% (active); and `CNC(=O)[C@H]1O[C@@H](n2cnc3c(NCc4ccc(N)cc4)ncnc32)C(O)[C@H]1O` (stereo partly drawn), with 6% (active).
Then `CCOC(=O)[C@H](CCc1ccccc1)N[C@@H](C)C(=O)N1[C@H](C(=O)O)C[C@H]2CCCC[C@@H]21`, with 2.6% (active); and `C[C@](N)(Cc1ccc(O)cc1)C(=O)O`, with -2.7% (inactive).
The value for `CCCN(CCC)CCc1cccc2c1CC(=O)N2` was 1.5% (active).
With `Cc1ccccc1/C=C/C1=NCCN1`, the inhibition is 0.5% (active).
Then `NS(=O)(=O)c1cc2c(cc1Cl)NC=NS2(=O)=O`, with 2.5% (active); and `NC(=O)c1ccc2[nH]ccc2c1`, with 0.6% (active); and `N=S(=O)([O-])Cc1noc2c1C=C[C+]=C2`, with -4.8% (inactive).
The value for `CC(C)NCC(O)COc1ccc(COCCOC(C)C)cc1` (stereo not drawn) was 3.9% (active); that for `CCCCCCCC/C=C\CCCCCCCC(=O)NCCc1ccc(O)c(O)c1` was -7.8% (inactive); that for `C=CCn1c(=O)c2c(nc(-c3ccc(S(=O)(=O)O)cc3)n2C)n(C)c1=O` was -0.9% (inactive).
The value for `O=C(O)c1ccccc1Nc1ccccc1` was 42.7% (active); that for `CC(C)(C)c1ccc(C(O)CCCN2CCC(C(O)(c3ccccc3)c3ccccc3)CC2)cc1` (stereo not drawn) was -4% (inactive); that for `N[C@H](C(=O)O)[C@H](Cc1ccccc1)C(=O)O` was 0.5% (active).
`Oc1ccc2ccccc2c1SSc1c(O)ccc2ccccc12`: the inhibition was 34.9% (active).
The value for `Nc1ncnc2c1ncn2C1CCCO1` (stereo not drawn) was -0.8% (inactive).
The value for `NCCCNCCSP(=O)(O)O` was 1.1% (active); that for `CCCC1O[C@@H]2C[C@H]3[C@@H]4CCC5=CC(=O)C=C[C@]5(C)[C@H]4[C@@H](O)C[C@]3(C)[C@]2(C(=O)CO)O1` (stereo partly drawn) was -0.8% (inactive).
Then `Cc1ccc2c(c1)C(N1CCN(C)CC1)=Nc1cccnc1N2`, with 15.5% (active).
For `C[C@@H](CN1CCC(Cc2ccccc2)CC1)[C@@H](O)c1ccc(O)cc1`, the inhibition was 3.4% (active).
Then `O=C(c1ccc2c(c1)OCCO2)N1CCCCC1`, with 4.8% (active); and `CNCCCC1c2ccccc2C=Cc2ccccc21`, with -4.7% (inactive).
The value for `CCc1cccc(N(C)C(N)=Nc2cccc3ccccc23)c1` was 8.7% (active).
Then `COc1ccc(-c2cc3ncc(C)n3c(Nc3ncccc3C(N)=O)n2)cc1OC`, with -0.2% (inactive); and `COc1cccc(-c2cc(=O)c3ccccc3o2)c1N`, with 0.9% (active).
Regarding `CCCCOC(=O)NS(=O)(=O)c1sc(CC(C)C)cc1-c1ccc(Cn2c(CC)nc3c(C)cc(C)nc32)cc1`, the inhibition was 2.7% (active).
As to `Clc1ccc(Cn2c(CN3CCCC3)nc3ccccc32)cc1`, the inhibition is -0.7% (inactive).
The value for `O=C(O)/C=C/C(O)c1ccc(Cl)cc1` (stereo not drawn) was -2.6% (inactive); that for `Cc1c(OCC(F)(F)F)ccnc1CS(=O)c1nc2ccccc2[nH]1` (stereo not drawn) was -0.2% (inactive); that for `CC(N=C(NC#N)Nc1ccncc1)C(C)(C)C` (stereo not drawn) was 4.4% (active).
In the case of `O=C(O)c1cc(=O)c2ccccc2[nH]1`, the inhibition was 5.6% (active).
On to `CC(=O)/C(C)=N/O`, for which the inhibition is -5.2% (inactive).
Regarding `CC1C(=O)N(C)C(=O)c2nc[nH]c21` (stereo not drawn), the inhibition is 0.5% (active).
Then `NC(=O)NO`, with -13.4% (inactive); and `C[C@H](CS)C(=O)N1CCC[C@H]1C(=O)O`, with 0.1% (active); and `NCCS(=O)(=O)O`, with -4.9% (inactive).
The value for `NC(=O)CC[C@H](N)C(=O)O` was 2.8% (active); that for `CN(C)c1nc(N(C)C)nc(N(C)C)n1` was -0.9% (inactive).
Then `C[C@H]1O[C@@H](n2cc(F)c(=O)[nH]c2=O)[C@H](O)[C@@H]1O`, with 4.5% (active).
As for `O=c1[nH]ccc2c(O)cccc12`, the inhibition is 4.1% (active).
Then `COc1cc(/C=C(\C#N)C(=O)c2ccc(O)c(O)c2)cc(I)c1O`, with 27.3% (active).
Then `C(=C\c1ccccc1)/CN1CCN(C(c2ccccc2)c2ccccc2)CC1`, with 4.9% (active); and `OCC1O[C@H](O)C(Cl)C(O)C1O` (stereo partly drawn), with 4.9% (active).
The value for `O=c1cc(N2CCOCC2)oc2c(-c3ccccc3)cccc12` was -2.2% (inactive); that for `NCC(O)(CS(=O)(=O)O)c1ccc(Cl)cc1` (stereo not drawn) was 7.3% (active); that for `N[C@@H](CCC(=O)N[C@H](CSN=O)C(=O)NCC(=O)O)C(=O)O` was -4.8% (inactive).
As to `CSc1ccc(C(=O)c2[nH]c(=O)[nH]c2C)cc1`, the inhibition is -1.7% (inactive).
Then `COc1ccccc1N1CCN(CCCNc2c(C)c(=O)n(C)c(=O)n2C)CC1`, with 7.4% (active).
The value for `CCCCNc1c(C(=O)OCC)c(C)nc2c1cnn2CC` was 3.5% (active).
As for `O=c1c(O)c(-c2cc(O)c(O)c(O)c2)oc2cc(O)cc(O)c12`, the inhibition was 25.8% (active).
Then `CCC1(C)CC(=O)NC1=O` (stereo not drawn), with 0.9% (active).
The value for `CC(C)(C(=O)O)c1ccc(C(O)CCCN2CCC(C(O)(c3ccccc3)c3ccccc3)CC2)cc1` (stereo not drawn) was -1.3% (inactive); that for `Oc1cc2c(c(Cl)c1O)CCNCC2c1ccccc1` (stereo not drawn) was 24.1% (active).
As to `Nc1nc(OCc2ccccc2)c2[nH]cnc2n1`, the inhibition is 2% (active).
The value for `CC(C)(Sc1ccc(CCN(CCCCC2CCCCC2)C(=O)NC2CCCCC2)cc1)C(=O)O` was 0.8% (active); that for `c1cnc2c(c1)ccc1cccnc12` was -2.1% (inactive).
The value for `O=C(O)CCc1ccc(NCc2cccc(Oc3ccccc3)c2)cc1` was 13.1% (active); that for `CNC[C@H](O)c1ccc(O)c(O)c1` was 8.4% (active).
The value for `O=C1/C(=C/c2ccsc2)CC/C1=C\c1cccs1` was 3.3% (active); that for `O=C1NC(=O)/C(=C/c2ccc3c(c2)OC(F)(F)O3)S1` was -1.5% (inactive).
Regarding `CCCCCCCCCCCCCCSCC(=O)O`, the inhibition was -7.6% (inactive).
For the compound `N[C@@H](Cc1ccc(O)c(I)c1)C(=O)O`, the inhibition was -5.7% (inactive).
Then `N=C(N)c1ccc(N)cc1`, with 5.7% (active).
The value for `Cc1ccccc1C(OCCN(C)C)c1ccccc1` (stereo not drawn) was -1.5% (inactive).
Then `CC(=O)Oc1cc(C(C)C)c(OCCN(C)C)cc1C`, with 0.4% (active); and `CCCCCCCCCCCCCCCC(=O)NCCO`, with -1.3% (inactive).
For `CCCCS(=N)(=O)CC[C@H](N)C(=O)O` (stereo partly drawn), the inhibition is 2.8% (active).
Regarding `Brc1c(NC2=NCCN2)ccc2nccnc12`, the inhibition was -3.8% (inactive).
On to `CC1(C)CCC2=C(O1)c1ccccc1C(=O)C2=O`, for which the inhibition was 40.5% (active).
Then `CSc1nc(N)c2ncn([C@@H]3O[C+](COP(=O)([O-])OP(=O)(O)O)[C@H](O)C3O)c2n1` (stereo partly drawn), with 0.7% (active).
For `O=c1[nH]cc(F)c(=O)[nH]1`, the inhibition was 0.8% (active).
The value for `CN(C)CCCN1c2ccccc2Sc2ccc(Cl)cc21` was 39.2% (active); that for `CCCNC(=O)NS(=O)(=O)c1ccc(Cl)cc1` was 0.2% (active); that for `Nc1nc(OCC2CCCCC2)c2[nH]cnc2n1` was 0% (inactive).
Then `Nc1c2c(nc3ccccc13)CCCC2`, with -3.1% (inactive); and `O=c1n(CCCN2CCN(c3cccc(Cl)c3)CC2)nc2ccccn12`, with 8.6% (active); and `Nc1ccc(N2C(=O)c3ccccc3C2=O)c(Cl)c1`, with 10.7% (active).
The value for `CCCCc1oc2ccccc2c1C(=O)c1cc(I)c(OCCN(CC)CC)c(I)c1` was -1% (inactive).
Consider `CCN(CC)CCOCCOC(=O)C1(c2ccccc2)CCCC1`, for which the inhibition was 6.3% (active).
Then `C1CCC(N=C(NC23CC4CC(CC(C4)C2)C3)N2CCOCC2)CC1`, with -2.2% (inactive); and `CC1=C(C)C(=O)C(CCCCC#CCCCC#CCO)=C(C)C1=O`, with 5.7% (active); and `CC(C)NCC(O)COc1ccc(CCOCC2CC2)cc1` (stereo not drawn), with -0.5% (inactive).
The value for `O=C(O)CCc1nc(-c2ccccc2)c(-c2ccccc2)o1` was 3.2% (active); that for `CN(C)CCCC1(c2ccc(F)cc2)OCc2cc(C#N)ccc21` (stereo not drawn) was -4.9% (inactive).
On to `CCC(NC(C)C)C(O)c1ccc(O)c(O)c1` (stereo not drawn), for which the inhibition was 6.4% (active).
Then `Fc1ccc(C(OCCCc2cnc[nH]2)c2ccc(F)cc2)cc1`, with 4.3% (active); and `CN1C2CCC1CC(OC(=O)c1c[nH]c3ccccc13)C2` (stereo not drawn), with 2.4% (active); and `CCc1c(C(=O)NCCc2ccc(N3CCCCC3)cc2)[nH]c2ccc(Cl)cc12`, with 1.2% (active).
The value for `COc1cc2c(cc1O)CC[C@@H]1[C@@H]2CC[C@]2(C)[C@@H](O)CC[C@@H]12` was 36% (active).
In the case of `Cc1nc2ccccn2c(=O)c1CCN1CCC(C(=O)c2ccc(F)cc2)CC1`, the inhibition is -1.4% (inactive).
The value for `CC(=O)CCCCn1c(=O)c2c(ncn2C)n(C)c1=O` was 5.8% (active); that for `Nc1ncnc2c1c(-c1ccc(Oc3ccccc3)cc1)cn2C1CCCC1` was -2.9% (inactive).
The value for `OC(CCN1CCCCC1)(c1ccccc1)C1CCCCC1` (stereo not drawn) was -2.5% (inactive); that for `CCCNCC(O)COc1ccccc1C(=O)CCc1ccccc1` (stereo not drawn) was -7.1% (inactive); that for `O=S(=O)(c1cccc2c(Cl)cccc12)N1CCCNCC1` was 0.5% (active).
